Measured values published in PubChem BioAssay AID1159580 (chemical genetic matrix, 2015).
Values joined by “and” are separate entries in the source; they are usually repeats but may differ in a detail not shown here. Identical values can stand only once. Among all 5,500 compounds or so, about 2,000 (36%) were called active. Another 18% or so got no clear call; they are omitted. Cut-off read from the data, not from the text of the source: active = normalized growth mostly below about 0.91 (no sharp cut-off); inconclusive = no clear call, values can overlap the other calls; inactive = mostly above about 0.92. The list shows a part of the results.

Assay: chemical genetic growth profiling, strain panel (AID 1159580);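 note: tested at 20 µM; growth read once vehicle control cultures reached saturation at 30 °C; 1 = growth at the plate median or of vehicle wells; lower values mean less growth of the strain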
Details: S. cerevisiae deletion strains, growth OD
[1] = locus YMR307W, strain GAS1, hits give low values
[2] = locus YNL322C, strain KRE1, hits give low values

Measured: normalized growth

Nc1nc2ncc(CNc3ccc(C(=O)N[C@@H](CCC(=O)O)C(=O)O)cc3)nc2c(=O)[nH]1
inactive: locus YAL021C, strain ccr4, hits give low values 0.993 | locus YAL026C, strain drs2, hits give low values 1.01 | locus YAL030W, strain snc1, hits give low values 0.998 | locus YBL061C, strain skt5, hits give low values 1 | locus YBR009C, strain hhf1, hits give low values 1.01 | locus YBR021W, strain FUR4, hits give low values 1.04 | locus YBR023C, strain chs3, hits give low values 0.995 | locus YBR171W, strain sec66, hits give low values 0.996 | locus YBR229C, strain ROT2, hits give low values 0.992 | locus YBR231C, strain swc5, hits give low values 0.996 | locus YBR279W, strain paf1, hits give low values 0.996 | locus YCL011C, strain gbp2, hits give low values 1 | locus YCL016C, strain dcc1, hits give low values 0.998 | locus YCL029C, strain bik1, hits give low values 0.976 | locus YCL061C, strain MRC1, hits give low values 0.998 | locus YCL069W, strain vba3, hits give low values 1 | locus YCR088W, strain abp1, hits give low values 1 | locus YDL005C, strain med2, hits give low values 1 | locus YDL035C, strain GPR1, hits give low values 0.995 | locus YDL040C, strain nat1, hits give low values 0.995 | locus YDL074C, strain BRE1, hits give low values 0.993 | locus YDL101C, strain DUN1, hits give low values 0.996 | locus YDL185W, strain tfp1, hits give low values 0.956 | locus YDL192W, strain arf1, hits give low values 0.976 | locus YDR001C, strain nth1, hits give low values 0.997 | locus YDR069C, strain doa4, hits give low values 0.999 | locus YDR101C, strain arx1, hits give low values 0.982 | locus YDR137W, strain rgp1, hits give low values 1.03 | locus YDR159W, strain sac3, hits give low values 1.01 | locus YDR162C, strain NBP2, hits give low values 1.02 | locus YDR195W, strain ref2 0.993 | locus YDR297W, strain sur2, hits give low values 0.997 | locus YDR318W, strain mcm21, hits give low values 0.99 | locus YDR334W, strain swr1, hits give low values 1 | locus YDR335W, strain msn5, hits give low values 0.997 | locus YDR388W, hits give low values 0.976 | locus YDR392W, strain spt3, hits give low values 0.941 | locus YDR502C, strain sam2, hits give low values 0.986 | locus YEL003W, strain gim4, hits give low values 1.01 | locus YEL037C, strain rad23, hits give low values 1 | locus YEL061C, strain CIN8 (second series), hits give low values 1 | locus YEL061C, strain CIN8, hits give low values 0.988 | locus YER015W, strain faa2, hits give low values 1 | locus YER016W, strain bim1, hits give low values 1.01 | locus YER110C, hits give low values 0.952 | locus YER111C, strain swi4, hits give low values 0.985 | locus YER155C, strain BEM2 (second series), hits give low values 1.01 | locus YER155C, strain BEM2, hits give low values 0.986 | locus YER167W, strain BCK2, hits give low values 0.99 | locus YFR010W, strain ubp6, hits give low values 1.01 | locus YGL078C, strain dbp3, hits give low values 0.998 | locus YGL086W, strain mad1, hits give low values 0.968 | locus YGL167C, strain pmr1, hits give low values 1 | locus YGL173C, strain kem1, hits give low values 0.996 | locus YGL227W, strain vid30, hits give low values 0.993 | locus YGL240W, strain doc1, hits give low values 1.02 | locus YGL248W, strain PDE1, hits give low values 1.01 | locus YGL253W, strain hxk2, hits give low values 0.993 | locus YGR078C, strain PAC10, hits give low values 1.03 | locus YGR135W, strain pre9, hits give low values 1 | locus YGR252W, strain gcn5, hits give low values 1.21 | locus YHR013C, strain ard1, hits give low values 1 | locus YHR027C, strain rpn1, hits give low values 1 | locus YHR030C, strain SLT2, hits give low values 0.971 and 1.02 | locus YHR079C, strain IRE1 (second series), hits give low values 0.972 | locus YHR079C, strain IRE1, hits give low values 1.03 | locus YHR094C, strain hxt1, hits give low values 0.989 | locus YHR129C, strain ARP1, hits give low values 0.99 | locus YHR142W, strain chs7, hits give low values 0.989 | locus YHR200W, strain rpn10, hits give low values 0.985 | locus YIL066C, strain RNR3, hits give low values 1 | locus YIL073C, strain SPO22, hits give low values 0.922 | locus YIL125W, strain kgd1, hits give low values 0.94 | locus YIR030C, strain dcg1, hits give low values 0.985 | locus YJL092W, strain hpr5, hits give low values 0.995 | locus YJL095W, strain BCK1 (second series), hits give low values 0.992 | locus YJL095W, strain BCK1, hits give low values 1.05 and 1.02 | locus YJL115W, strain asf1, hits give low values 1 | locus YJL129C, strain trk1, hits give low values 0.993 | locus YJL134W, strain LCB3, hits give low values 0.979 | locus YJL154C, strain vps35, hits give low values 1 | locus YJL164C, strain tpk1, hits give low values 0.994 | locus YJL166W, strain qcr8, hits give low values 0.995 | locus YJL168C, strain set2, hits give low values 1.01 | locus YJL187C, strain SWE1 (second series), hits give low values 1.01 | locus YJL187C, strain SWE1, hits give low values 0.999 | locus YJR043C, strain POL32, hits give low values 1.01 | locus YJR066W, strain TOR1, hits give low values 0.959 | locus YKL009W, strain mrt4, hits give low values 0.954 | locus YKL068W, hits give low values 0.98 | locus YKL085W, strain MDH1 (second series), hits give low values 0.981 | locus YKL085W, strain MDH1, hits give low values 0.981 | locus YKL160W, strain elf1, hits give low values 0.987 | locus YKL190W, strain CNB1, hits give low values 0.985 | locus YKR001C, strain vps1, hits give low values 0.975 | locus YKR026C, strain gcn3, hits give low values 1 | locus YKR091W, strain srl3, hits give low values 1 | locus YLL001W, strain dnm1, hits give low values 0.967 | locus YLL026W, hits give low values 0.997 | locus YLL041C, strain sdh2, hits give low values 0.998 | locus YLR027C, strain aat2, hits give low values 1 | locus YLR039C, strain RIC1, hits give low values 0.987 | locus YLR058C, strain SHM2, hits give low values 0.991 | locus YLR102C, strain apc9, hits give low values 0.957 | locus YLR113W, strain HOG1, hits give low values 1.02 | locus YLR221C, strain rsa3, hits give low values 0.995 | locus YLR258W, strain gsy2, hits give low values 0.998 | locus YLR262C, strain YPT6 (second series), hits give low values 0.998 | locus YLR262C, strain YPT6, hits give low values 1 | locus YLR268W, strain sec22, hits give low values 0.963 | locus YLR320W, strain mms22, hits give low values 0.992 | locus YLR330W, strain CHS5, hits give low values 0.979 | locus YLR342W, strain FKS1 (second series), hits give low values 1.01 | locus YLR342W, strain FKS1, hits give low values 0.995 | locus YLR357W, strain rsc2, hits give low values 1.01 | locus YLR370C, strain arc18, hits give low values 0.994 | locus YLR371W, strain rom2, hits give low values 0.98 | locus YLR384C, strain iki3, hits give low values 1.01 | locus YLR418C, strain cdc73, hits give low values 1.04 | locus YML016C, strain PPZ1, hits give low values 0.989 | locus YML032C, strain rad52, hits give low values 0.985 | locus YML120C, strain ndi1, hits give low values 0.995 | locus YML124C, strain tub3, hits give low values 0.991 | locus YMR058W, strain fet3, hits give low values 1 | locus YMR078C, strain ctf18, hits give low values 0.982 | locus YMR125W, strain sto1, hits give low values 0.993 | locus YMR129W, hits give low values 1 | locus YMR205C, strain PFK2, hits give low values 0.992 | locus YMR223W, strain ubp8, hits give low values 0.998 | locus YMR231W, strain pep5, hits give low values 1 | locus YMR263W, strain SAP30, hits give low values 0.995 | [1] 1.19 | locus YNL067W, strain RPL9B, hits give low values 1.02 | locus YNL071W, strain lat1, hits give low values 1 | locus YNL153C, strain GIM3, hits give low values 1.03 | locus YNL183C, strain NPR1, hits give low values 0.947 | locus YNL209W, strain ssb2, hits give low values 0.998 | locus YNL233W, strain BNI4, hits give low values 1.03 | locus YNL248C, strain rpa49, hits give low values 0.994 | locus YNL250W, strain rad50, hits give low values 0.981 | locus YNL271C, strain bni1, hits give low values 0.997 | locus YNL298W, strain CLA4, hits give low values 0.989 | locus YNL307C, strain MCK1, hits give low values 0.98 | locus YNL322C, strain KRE1 (second series), hits give low values 0.998 | [2] 0.987 | locus YNR049C, strain mso1, hits give low values 0.999 | locus YNR052C, strain pop2, hits give low values 0.994 | locus YOL012C, strain htz1 0.994 | locus YOL147C, strain pex11, hits give low values 0.985 | locus YOR001W, strain rrp6, hits give low values 0.984 | locus YOR061W, strain CKA2, hits give low values 0.99 | locus YOR069W, strain VPS5, hits give low values 0.981 | locus YOR070C, strain gyp1, hits give low values 0.996 | locus YOR080W, strain dia2, hits give low values 1 | locus YOR083W, strain WHI5, hits give low values 0.985 | locus YOR106W, strain vam3, hits give low values 1.02 | locus YOR136W, strain idh2, hits give low values 0.987 | locus YOR144C, strain elg1, hits give low values 0.987 | locus YOR184W, strain ser1, hits give low values 0.963 | locus YOR231W, strain MKK1, hits give low values 1.03 | locus YOR265W, strain rbl2, hits give low values 1.01 | locus YOR270C, strain vph1, hits give low values 0.99 | locus YOR290C, strain snf2, hits give low values 1.02 | locus YOR316C, strain cot1, hits give low values 0.988 | locus YPL051W, strain arl3, hits give low values 0.997 | locus YPL078C, strain atp4, hits give low values 0.996 | locus YPL106C, strain sse1, hits give low values 0.963 | locus YPL240C, strain hsp82, hits give low values 0.985 | locus YPL256C, strain CLN2, hits give low values 1.02 | locus YPR119W, strain clb2, hits give low values 0.976 | locus YPR141C, strain kar3, hits give low values 0.979 | locus YPR163C, strain tif3, hits give low values 0.993 | locus YPR167C, strain met16, hits give low values 0.97 | strain wtn01, hits give low values 0.971

O=C(O)CC[C@@H](NC(=O)c1ccccc1C(=O)O)C(=O)O
inactive: locus YAL013W, strain DEP1, hits give low values 1.02 | locus YAL040C, strain CLN3, hits give low values 0.995 | locus YCL061C, strain MRC1 (second series), hits give low values 1.01 | locus YDR363W, strain ESC2, hits give low values 1.01 | locus YER002W, strain NOP16, hits give low values 1.03 | locus YGR229C, strain SMI1, hits give low values 1.03 | locus YJR075W, strain HOC1, hits give low values 1.01 | [1] 1 | locus YNL175C, strain NOP13, hits give low values 1 | locus YNL197C, strain WHI3, hits give low values 1.01 | locus YNL224C, strain SQS1, hits give low values 1.01 | [2] 1 | locus YOR083W, strain WHI5 (second series), hits give low values 1.02 | locus YPL241C, strain CIN2, hits give low values 1.01
